This is a sample that favours compounds with a hit; in the whole collection about 3% have one here.
PMP22 txn prim = modulators of PMP22 gene transcription in S16 Schwann cells; S16 Pmp22-F2sN Schwann cells, FLuc/NLuc coincidence luminescence, 24 h; hit rate 2% among 43,000; Potency, µM (top dose mostly 57.5 µM), actives largely listed as inhibitors; AID 1508649; active = clear falling dose curves in both reporters; inconclusive = both reporters move, but less clearly or upward; inactive = either reporter flat; the % is the NLuc reporter signal
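Schwann cells carrying the coincidence reporter were exposed to library compounds for 24 h at 37C, then lysed and read for FLuc and, after quenching, NLuc luminescence on a CCD imager.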
p53null 32C kill = p53 null cell cytotoxicity, permissive temperature; H1299-neo p53 null cells, ATP luminescence, 24 h, 32C; Potency, µM (top dose mostly 46.1 µM), most hits filed as cytotoxic; hit rate 0.62% among 55,000; note: nearly all actives have a fitted effect of over 55% in size
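AC50 values derive from Hill modelling of qHTS concentration-response data (up to 46 uM) in H1299-neo cells. Cells were treated 24 h at 32C following overnight attachment at 37C; viability was read as cellular ATP.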
pS6 MEF inh = mTORC1 pathway inhibition measured by phospho-rpS6; Tsc2-/- p53-/- MEF, phospho-rpS6 immunofluorescence/PI, 24 h; Potency, µM (doses to about 38.3 µM), hits mostly inhibitors; hit rate 0.78% among 44,000; note: nearly all actives have a fitted effect of over 50% in size
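Read-out: phospho-S6 Alexa-488 intensity over PI intensity per well, scored as % active cells using thresholds from rapamycin (7.5 nM) and DMSO controls. Tsc2-/-, p53-/- MEFs exposed to compound for 24 h; PI cell count recorded as viability.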
S16 F2sN tox = cytotoxicity in S16 Pmp22-F2sN Schwann cells; S16 Pmp22-F2sN Schwann cells (luciferase reporters placed in the Pmp22 gene) viability, CellTiter-Glo, 24 h; Potency, µM (titrated, usually from 57.5 µM), usual class: cytotoxic; hit rate 0.48% among 43,000; note: nearly all actives have a fitted effect of over 65% in size
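CellTiter-Glo counter-screen, qHTS, 1536-well. Cells: S16(c9) Pmp22-F2sN, 500-1,000/well in DMEM + 10% FBS. Cpd 23 nL pin transfer, 24 h, 37C/5% CO2. Read: luminescence, CCD imager.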
p53null 39C tox = selectivity test: cytotoxicity in p53 null cells, nonpermissive temperature | Potency, µM (titrated, usually from 46.1 µM), usual class: cytotoxic | H1299 p53-null (neo) cells, 39C, ATPlite viability, 24 h | hit rate 0.97% among 55,000; note: nearly all actives have a fitted effect of over 50% in size
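Cells seeded at 600/well, 37C overnight. Compound added (up to 46 uM), plates shifted to 39C for 24 hr. ATPlite added, luminescence read after 20 min at room temperature.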
SKOV3 invasion = blocks SKOV3ip1 adhesion and invasion in omental model | Potency, µM (highest dose often 45.8 µM), actives largely listed as inhibitors | hit rate 0.1% among 46,000 | SKOV3ip1-GFP adhesion/invasion on 3D omental model, fluorescence; note: nearly all actives have a fitted effect of over 65% in size
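A 3D layer of primary human omental fibroblasts, mesothelial cells, fibronectin and collagen I, grown 48 hr, received SKOV3ip1-GFP cells in serum-free medium plus compounds at 0.36-46 umol/L. After 2 hr RT and 16 hr 37 C, fixed adherent GFP cells were counted; normalized to DMSO and tomatine.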
NLuc sat counter = counter-screen for PMP22 expression modulators: NanoLuc inhibition, saturating substrate | Potency, µM (top dose mostly 57.5 µM), most hits filed as inhibitors | Secreted NLuc enzyme (filtered S16 cell medium), Nano-Glo luminescence | shares compounds with PMP22 txn prim | hit rate 4% among 690
NLuc Km counter = inhibits NanoLuc under Km conditions, PMP22 counter-screen. hit rate 5% among 690. Potency, µM (titrated, usually from 57.5 µM), hits mostly inhibitors. secreted NLuc enzyme, coelenterazine luminescence, Km conditions. shares compounds with PMP22 txn prim
FLuc counter = firefly luciferase enzyme inhibition artifact for PMP22 screen | 690 tested, under 10 active | Potency, µM (top dose mostly 57.5 µM), actives largely listed as inhibitors | AID 1508640 | purified P. pyralis FLuc, luminescence, 10 min | shares compounds with PMP22 txn prim
Target sequence (P08659 whole entry, looked up): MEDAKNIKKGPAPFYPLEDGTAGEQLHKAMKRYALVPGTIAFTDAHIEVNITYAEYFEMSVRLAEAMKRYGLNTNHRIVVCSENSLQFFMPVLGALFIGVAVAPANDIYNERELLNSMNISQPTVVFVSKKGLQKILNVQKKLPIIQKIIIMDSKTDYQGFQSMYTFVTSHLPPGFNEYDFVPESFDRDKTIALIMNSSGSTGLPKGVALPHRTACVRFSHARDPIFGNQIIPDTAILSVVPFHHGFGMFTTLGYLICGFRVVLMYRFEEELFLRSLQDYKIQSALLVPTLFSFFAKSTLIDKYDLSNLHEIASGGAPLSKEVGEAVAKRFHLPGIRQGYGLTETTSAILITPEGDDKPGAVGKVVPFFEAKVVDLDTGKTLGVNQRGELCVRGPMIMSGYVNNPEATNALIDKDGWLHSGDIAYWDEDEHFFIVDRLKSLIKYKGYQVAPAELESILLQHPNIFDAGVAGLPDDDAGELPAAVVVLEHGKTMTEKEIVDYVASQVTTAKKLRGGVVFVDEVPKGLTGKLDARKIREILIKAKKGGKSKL
S16 viab conf = S16 Schwann cell cytotoxicity, confirmatory; shares compounds with PMP22 txn prim; S16 Schwann cells viability, CellTiter-Glo ATP luminescence, 24 h; Potency, µM (series often up to 57.5 µM), actives largely listed as cytotoxic; hit rate 7% among 690; AID 1508641
PMP22 txn conf = confirmation of modulators of PMP22 gene transcription in S16 cells; hit rate 22% among 690; S16 Schwann cells Pmp22-F2sN, dual luciferase, 24 h; Potency, µM (top dose mostly 57.5 µM), hits mostly inhibitors; shares compounds with PMP22 txn prim; active = clear falling dose curves in both reporters; inconclusive = both reporters move, but less clearly or upward; inactive = either reporter flat; the % is the FLuc reporter signal
PMP22 prot conf = rat PMP22 protein level modulation, confirmatory. shares compounds with PMP22 txn prim. S16 Schwann cells Pmp22-HiBiT, luminescence, 48 h. Potency, µM (titrated, usually from 27.9 µM), hits mostly inhibitors. 95 tested, under 10 active
Target sequence (P25094 whole entry, looked up): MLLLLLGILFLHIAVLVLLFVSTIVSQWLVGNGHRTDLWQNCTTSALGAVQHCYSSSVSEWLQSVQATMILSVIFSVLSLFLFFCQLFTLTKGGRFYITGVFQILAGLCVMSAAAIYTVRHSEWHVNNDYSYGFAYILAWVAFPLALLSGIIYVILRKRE
Numbers stand for hits; n = inactive; u = inconclusive; x = not tested or not shown. Unless noted, calls come from the whole dose curve; as a rule, active = well fitted curve in the direction sought with a large enough effect; inconclusive = small, poorly fitted or top-dose-only effect, or another doubt; inactive = no such curve, though single readings can be large; an effect the other way counts as inactive or inconclusive.

SMILES | PMP22 txn prim | p53null 32C kill | pS6 MEF inh | S16 F2sN tox | p53null 39C tox | SKOV3 invasion | NLuc sat counter | NLuc Km counter | FLuc counter | S16 viab conf | PMP22 txn conf | others
O=C(CSc1nc2c([nH]c3ccccc32)c(=O)n1-c1ccc(Cl)cc1)NC1CCCCC1 | 13µM | n | n | u | n | n | n | n | n | u | 17µM
CCCCN(CC)C(=O)CSc1nc2n[nH]c(C)c2c(=N)n1-c1ccc(CC)cc1 | 17µM | u | n | u | n | n | u | u | n | n | u
COc1ccc(NC(=O)CCS(=O)(=O)c2nc(-c3cccs3)cc(C(F)(F)F)n2)cc1 | 7.61µM | u | u | u | n | u | n | u | n | u | 11.5µM | PMP22 prot conf=n
O=C(COc1ccc(F)cc1)Nc1ccc2nc(SCc3ccccc3)sc2c1 | 7µM | n | n | n | n | n | n | n | n | n | u
CCN(c1ccc(C)cc1)S(=O)(=O)c1nnc(NC(=O)c2cccs2)s1 | n | n | n | n | u | n | x | x | x | x | x
Cc1ccccc1C(C(=O)NC1CCCC1)N(C(=O)Cn1cnc2ccccc21)c1cccc(F)c1 (stereo not given) | x | x | x | x | x | n | x | x | x | x | x
O=C(Nc1ccc(Br)cc1F)N1CC=C(c2c[nH]c3ccccc23)CC1 | u | n | n | n | n | n | n | u | n | n | n
CCc1ccccc1Nc1cc(C(=O)NCCCN(C)C2CCCCC2)c2ccccc2n1 | 20µM | n | u | u | n | n | n | n | n | u | u
Cc1ccc2occ(CC(=O)Nc3ccc(S(N)(=O)=O)cc3)c2c1 | n | n | n | n | n | n | x | x | x | x | x
CC(C)c1ccc(C2=CC(c3cccc(Cl)c3)n3ncnc3N2)cc1 (stereo not given) | u | n | n | u | n | n | x | x | x | x | x
COc1ccc(Cl)cc1NC(=O)CCCS(=O)(=O)c1nc(-c2ccc(OC)c(OC)c2)cc(C(F)(F)F)n1 | 5.04µM | u | 13.1µM | u | u | u | n | n | n | u | 9.27µM | PMP22 prot conf=n
CCC(CC)[C@H](NC(C)=O)[C@@H]1[C@H](O)[C@@H](C(=O)O)C[C@@H]1N=C(N)N | x | x | x | x | x | n | x | x | x | x | x
COc1cc2c(N3CCN(C(=O)Nc4ccc(OC(C)C)cc4)CC3)ncnc2cc1OCCCN1CCCCC1 | x | x | x | x | x | n | x | x | x | x | x
Cc1ccccc1S(=O)(=O)Cc1ccc(C(=O)N2CCN(c3cccc(Cl)c3)CC2)o1 | 11.9µM | n | u | u | n | n | u | n | n | n | 9.74µM | PMP22 prot conf=u
COC(=O)c1c(-c2ccc(Cl)cc2)noc1N1CCN(c2cc(C)ccc2C)CC1 | 5.62µM | n | u | u | n | n | n | n | n | u | 17.2µM | PMP22 prot conf=u
Cn1c(=O)c2cc(C(=O)NCCCN3CCN(c4ccc(F)cc4)CC3)sc2c2ccccc21 | 19µM | n | n | n | n | n | u | n | n | 34µM | u
Cc1ccc(NC(=O)CSc2nc3n[nH]c(C)c3c(=N)n2-c2cccc(C)c2)cc1 | u | n | n | n | n | n | x | x | x | x | x
CCN1CCOC(=O)C1CC(=O)Nc1cc(Cl)ccc1C (stereo not given) | 10.6µM | x | u | u | x | n | n | n | n | u | u
Cc1cc(C)c(NC(=O)Cn2c(=O)oc3cc(S(=O)(=O)N4CCCCCC4)ccc32)c(C)c1 | u | n | n | n | n | n | n | n | n | n | u
CCOC(=O)c1ccc(NC(=O)c2nn(C)c3c2COc2ccccc2-3)cc1 | n | n | n | n | n | n | x | x | x | x | x
CCC1=Nc2cc(C(=O)NCCCOC)ccc2Sc2ccc(Br)cc21 | 1.3µM | n | u | n | u | n | n | n | n | u | u | PMP22 prot conf=u
Cc1cccc(N2CCN(C(=O)c3ccc4c(c3)c(C)c(C)n4C)CC2)c1C | n | n | n | n | n | n | x | x | x | x | x
CCn1c(=O)c2cc(C(=O)NCCCN3CCN(C)CC3)sc2c2ccccc21 | 11µM | n | n | n | n | n | n | n | n | n | n
CCOc1ccccc1NC(=O)CSc1nnc2[nH]c(=O)cc(-c3ccccc3)n12 | n | u | n | n | n | n | x | x | x | x | x
Cc1ccc(CSc2nc3ccc(NC(=O)COc4ccc(F)cc4)cc3s2)cc1 | n | n | n | n | n | n | x | x | x | x | x
SMILES | PMP22 txn prim | p53null 32C kill | pS6 MEF inh | S16 F2sN tox | p53null 39C tox | SKOV3 invasion | NLuc sat counter | NLuc Km counter | FLuc counter | S16 viab conf | PMP22 txn conf | others
COC(=O)c1c(SCC(=O)Nc2cc(F)ccc2F)[nH]c2ccc(C)cc2c1=O | n | u | n | u | u | n | x | x | x | x | x
CCc1ccc(NC(=O)CC2C(=O)OCCN2CC)cc1 (stereo not given) | 15µM | x | u | u | x | n | n | n | n | n | u
NC(=O)[C@@H](CCC(F)(F)F)N(Cc1ccc(-c2ncon2)cc1F)S(=O)(=O)c1ccc(Cl)cc1 | x | x | x | x | x | n | x | x | x | x | x
Cc1cccc(Nc2nc3c(S(=O)(=O)c4ccc(Br)cc4)nnn3c3ccsc23)c1C | 11.9µM | n | n | n | u | n | n | u | n | n | u
O=C(Nc1cccc(Nc2ncc(Br)c(NCCc3cnc[nH]3)n2)c1)N1CCCC1 | x | x | x | x | x | n | x | x | x | x | x
O=C(NCc1cccs1)c1ccc(CSc2nc3cccnc3n2Cc2ccccc2)cc1 | n | n | n | u | n | n | x | x | x | x | x
Cc1ccc2[nH]c(CSc3nnc(COc4ccccc4C)n3C)cc(=O)c2c1 | 13µM | n | n | u | n | n | u | u | n | u | n
O=C(Nc1ccc(F)cc1Cl)C1CCN(c2ncnc3c2nc2n3CCCCC2)CC1 | 17µM | n | n | n | n | n | n | n | n | n | u
COc1c(OCCCN2CCOCC2)ccc2c3n(c(=NC(=O)c4cnc(N)nc4)nc12)CCN3 | x | x | x | x | x | n | x | x | x | x | x
COc1cc2ccccc2cc1C(=O)Nc1ccc2oc(-c3cccc(Cl)c3Cl)nc2c1 | 4.2µM | n | u | u | n | n | n | n | n | 27µM | 12µM
